From the supplement of paper PMC12350171 come the findings set out here.

Molecules are shown by their SMILES. Where a name gives a salt, the structure may show the parent alone. Values without a mark were called inactive.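 How the source made its calls: active = AUC significantly below DMSO controls by Student t-fit with adjusted P under 0.01; inactive = not significantly reduced.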

The experiment has as its system Haemophilus parainfluenzae. The experiment can be described thus: growth AUC normalised to DMSO control (fraction of control); higher = less growth inhibition, active = hit call of the paper. The conditions noted are these: 20 µM. The gist of the method:
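Pathogens passaged twice anaerobically were inoculated at a starting OD578 of 0.01 into pre-reduced mGAM plates with drug at 20 μM and 1% DMSO, sealed with breathable membranes. Haemophilus parainfluenzae medium was supplemented with hemin and NAD. OD578 was read hourly for 24 h, with three biological replicates. Growth-curve AUC was computed by the trapezoidal rule up to the exponential-to-stationary transition and normalised to DMSO controls on the same plate.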
On to `C[C@@H](O)[C@H]1C(=O)N2C(C(=O)O)=C(SCCNC=N)C[C@H]12` [Imipenem], for which the “growth AUC normalised to DMSO control” value was 1.01.

With `CC(=O)[C@H]1CC[C@H]2[C@@H]3CC=C4C[C@@H](O)CC[C@]4(C)[C@H]3CC[C@]12C` [Pregnenolone], the “growth AUC normalised to DMSO control” value is 1.01.

With `O=C(O)c1ccccc1OP(=O)(O)O` [Fosfosal], the “growth AUC normalised to DMSO control” value was 0.998.

As to `CC(=O)Nc1nnc(S(N)(=O)=O)s1` [Acetazolamide], the “growth AUC normalised to DMSO control” value was 0.959.

`COc1ccccc1N1CCN(CC(O)COc2cccc3ccccc23)CC1` (centres undefined) [Naftopidil dihydrochloride]: the “growth AUC normalised to DMSO control” value is 0.971.

Consider `CN(C)CCCC1(c2ccc(F)cc2)OCc2cc(C#N)ccc21` (centres undefined) [Citalopram hydrobromide], for which the “growth AUC normalised to DMSO control” value is 1.01.

Turning to `CC(CN(C)C)CN1c2ccccc2Sc2ccccc21` (centres undefined) [Trimeprazine tartrate], the “growth AUC normalised to DMSO control” value was 0.94.

On to `CCN1CCC[C@H]1CNC(=O)c1c(O)c(Cl)cc(Cl)c1OC` [Raclopride], for which the “growth AUC normalised to DMSO control” value is 0.944.

On to `CC(=O)O[C@@]12CO[C@@H]1C[C@H](O)[C@@]1(C)C(=O)[C@H](O)C3=C(C)[C@@H](OC(=O)[C@H](O)[C@@H](NC(=O)OC(C)(C)C)c4ccccc4)C[C@@](O)([C@@H](OC(=O)c4ccccc4)[C@H]21)C3(C)C` [Docetaxel], for which the “growth AUC normalised to DMSO control” value is 1.05.

Take `NC1CCN(c2c(F)cc3c(=O)c(C(=O)O)cn(C4CC4)c3c2Cl)C1` (centres undefined) [Clinafloxacin]: the “growth AUC normalised to DMSO control” value was 0.0486 (active).

For `N=C(N)NS(=O)(=O)c1ccc(N)cc1` [Sulfaguanidine], the “growth AUC normalised to DMSO control” value is 1.04.

Turning to `CC(C)[N+](C)(CCOC(=O)C1c2ccccc2Oc2ccccc21)C(C)C` [Propantheline bromide], the “growth AUC normalised to DMSO control” value is 0.988.

`CC(C)n1c(/C=C/C(O)CC(O)CC(=O)O)c(-c2ccc(F)cc2)c2ccccc21` (centres undefined) [Fluvastatin sodium salt]: the “growth AUC normalised to DMSO control” value is 1.

Turning to `O=c1[nH]cnc2c1ncn2[C@H]1CC[C@@H](CO)O1` [Didanosine], the “growth AUC normalised to DMSO control” value is 1.03.

As to `CC(C)(C)NCC(O)c1cc(O)cc(O)c1` (centres undefined) [Terbutaline hemisulfate], the “growth AUC normalised to DMSO control” value was 1.06.

For the compound `CC(c1cc2ccccc2s1)N(O)C(N)=O` (centres undefined) [Zileuton], the “growth AUC normalised to DMSO control” value is 0.909.

Consider `CC(C)CC(=O)N[C@H](C(=O)N[C@H](C(=O)N[C@@H](CC(C)C)[C@@H](O)CC(=O)N[C@@H](C)C(=O)N[C@@H](CC(C)C)[C@@H](O)CC(=O)O)C(C)C)C(C)C` [Pepstatin A], for which the “growth AUC normalised to DMSO control” value was 1.07.

Consider `O=C1CCc2ccc(OCCCCN3CCN(c4cccc(Cl)c4Cl)CC3)cc2N1` [Aripiprazole], for which the “growth AUC normalised to DMSO control” value is 0.994.

Regarding `O=C(O)CNC(=O)C(CS)Cc1ccccc1` (centres undefined) [Thiorphan], the “growth AUC normalised to DMSO control” value is 0.891.

For the compound `Nc1nc(F)nc2c1ncn2[C@@H]1O[C@H](CO)[C@@H](O)[C@@H]1O` [Fludarabine], the “growth AUC normalised to DMSO control” value was 1.01.

Turning to `CC(C)(Sc1cc(C(C)(C)C)c(O)c(C(C)(C)C)c1)Sc1cc(C(C)(C)C)c(O)c(C(C)(C)C)c1` [Probucol], the “growth AUC normalised to DMSO control” value is 1.01.

`CN(C(=O)CN(CCO)CC(=O)N(C)C(C)(C)Cc1ccccc1)C(C)(C)Cc1ccccc1` [Oxethazaine]: the “growth AUC normalised to DMSO control” value was 0.737.

For the compound `CC(=O)Oc1cc(C(F)(F)F)ccc1C(=O)O` [Triflusal], the “growth AUC normalised to DMSO control” value was 0.819.

On to `Cc1cc2c(cc1S(N)(=O)=O)S(=O)(=O)CCC2` [Meticrane], for which the “growth AUC normalised to DMSO control” value is 1.04.

As to `CO[C@@]1(NC(=O)C(C(=O)O)c2ccc(O)cc2)C(=O)N2C(C(=O)O)=C(CSc3nnnn3C)CO[C@@H]21` (some centres undefined) [Moxalactam disodium salt], the “growth AUC normalised to DMSO control” value is 0.076 (active).

Consider `CC(CN1c2ccccc2Sc2ccccc21)N(C)C` (centres undefined) [Promethazine hydrochloride], for which the “growth AUC normalised to DMSO control” value is 0.954.

With `Clc1ccc(Cn2c(CN3CCCC3)nc3ccccc32)cc1` [Clemizole hydrochloride], the “growth AUC normalised to DMSO control” value is 0.982.

On to `Cc1cc(C(C)(C)C)c(O)c(C)c1CC1=NCCN1` [Oxymetazoline hydrochloride], for which the “growth AUC normalised to DMSO control” value was 0.991.

Turning to `CC(=O)OCC(=O)[C@@]1(OC(C)=O)[C@@H](C)C[C@H]2[C@@H]3C[C@H](F)C4=CC(=O)C=C[C@]4(C)[C@@]3(F)[C@@H](O)C[C@@]21C` [Diflorasone Diacetate], the “growth AUC normalised to DMSO control” value was 0.953.

As to `O=C(NCC(O)CO)c1c(I)c(C(=O)NCC(O)CO)c(I)c(N(CCO)C(=O)CO)c1I` (centres undefined) [Ioversol], the “growth AUC normalised to DMSO control” value is 1.06.

`CN1CCN2c3ncccc3Cc3ccccc3C2C1` (centres undefined) [Mirtazapine]: the “growth AUC normalised to DMSO control” value was 1.49.

As for `CCCc1cc(=O)[nH]c(=S)[nH]1` [Propylthiouracil], the “growth AUC normalised to DMSO control” value is 0.991.

`NNC(=O)c1ccncc1` [Isoniazid]: the “growth AUC normalised to DMSO control” value was 1.09.

For the compound `CN(C)CCOC(c1ccccc1)c1ccccc1` [Diphenhydramine hydrochloride], the “growth AUC normalised to DMSO control” value was 0.992.

As to `CCc1oc2ccccc2c1C(=O)c1cc(Br)c(O)c(Br)c1` [Benzbromarone], the “growth AUC normalised to DMSO control” value is 0.987.

Take `CC[N+](CC)(CC(=O)Nc1c(C)cccc1C)Cc1ccccc1` [Denatonium benzoate]: the “growth AUC normalised to DMSO control” value is 1.05.

For the compound `CCc1cc(C(N)=S)ccn1` [Ethionamide], the “growth AUC normalised to DMSO control” value is 0.983.

For `CCCCC[C@H](O)/C=C/[C@H]1[C@H](O)CC(=O)[C@@H]1CCCCCCC(=O)O` [Alprostadil], the “growth AUC normalised to DMSO control” value was 0.903.

On to `CCOc1ccc2c(c1)C(C)=CC(C)(C)N2` [Ethoxyquin], for which the “growth AUC normalised to DMSO control” value was 0.94.
